PubChem BioAssay (EPA / NIEHS)
Some structures have more than one record in an assay (separate samples or runs), and their calls can disagree. Calls of active or inactive are those of the source. Rule for the calls: active = hit-call score of the fitted dose curve at least 0.9, where 1 is the maximum; inactive = score below 0.9.

Assay: ATG_GATA_CIS: Attagene CIS-FACTORIAL HepG2 Assay for human GATA Binding Protein (AID 2282944)
Conditions: HepG2 GATA cis-element reporter, Attagene multiplex mRNA; actives raise or lower the signal
Protocol: ATG_CIS is a cell-based, multiplexed-readout assay that uses HepG2, a human liver cell line, with measurements taken at 24 hours after chemical dosing in a 24-well plate.ATG_GATA_CIS is one of 52 assay component(s) measured or calculated from the ATG_CIS assay. It is designed to make measurements of mRNA induction, a form of inducible reporter, as detected with fluorescence intensity signals by Reverse transcription polymerase chain reaction (RT-PCR) and Capillary electrophoresis technology.Data from the assay component ATG_GATA_CIS was analyzed into 1 assay endpoint. This assay endpoint, ATG_GATA_CIS, was analyzed with bidirectional fitting relative to DMSO as the negative control and baseline of activity. Using a type of inducible reporter, measures of mRNA for gain or loss-of-signal activity can be used to understand the reporter gene at the transcription factor-level as they relate to the gene GATA1. Furthermore, this assay endpoint can be referred to as a primary readout, because this assay has produced multiple assay endpoints where this one serves a reporter gene function. To generalize the intended target to other relatable targets, this assay endpoint is annotated to the dna binding intended target family, where the subfamily is GATA proteins.
Human liver HepG2 cells are transiently transfected with multiple reporter transcription units (MRTUs) in 6-well plates using FuGene 6 reagent (Roche; 3 ml FuGene/1 mg DNA). The MRTU constructs are regulated by a cis-regulating element (promoter). […] A major difference between the CIS and TRANS system is that in CIS activities of endogenous TFs are measured, whereas the TRANS assay evaluates changes in activities of exogenous, chimeric NR-Gal4 proteins. […] At the end of 24 hour incubation, total RNA was isolated using TriZol reagent (Invitrogen). The isolated RNA is then reverse-transcribed using oligo(dT) primer and Mo-MLV reverse transcriptase (Invitrogen) with DNAse I (Ambion) treatment for 30 min. The one-tenth of the produced cDNA was amplified by PCR using Taq DNA polymerase (Invitrogen) and two reporter sequence-specific primers. The PCR products were fluorescently labeled by primer extension with 6-arboxyfluorescein (6-FAM) 5'-labeled reporter sequence-specific primer (2 min at 95 C, 20 s at 68 C and 10 min at 72 C) and these products were digested with 5U of HpaI (New England Biolabs) for 2h at 37 C. The fragments were purified using Qiaquick PCR columns (Qiagen), analyzed on an ABI 3130xL genetic analyzer (Applied Biosystems) with peak positions identified by using a set of X-rhodamine (ROX)-labeled MapMarker1000 molecular weight standards (BioVentures). The raw capillary electrophoresis data was processed using Attagraph software (Attagene).
With `OC(c1ccc(Cl)cc1)(c1cncnc1)c1ccccc1Cl` (stereo not given) the AC50 was 12.9 µM (active) and the outcome was “inactive”. In the case of `CCc1nn(C)c(C(=O)NCc2ccc(C(C)(C)C)cc2)c1Cl`, the outcome is reported as “inactive”. With `CCNc1nc(Cl)nc(NCC)n1` the outcome was “inactive”. With `Cc1c(F)c(F)c(COC(=O)C2C(/C=C(\Cl)C(F)(F)F)C2(C)C)c(F)c1F` (stereo not given) the outcome was “inactive”. For `COc1cnc(OC)n2nc(NS(=O)(=O)c3c(OCC(F)F)cccc3C(F)(F)F)nc12`, the outcome was “inactive”. In the case of `CCCCNC(=O)n1c(NC(=O)OC)nc2ccccc21`, the outcome is reported as “inactive”. With `CC1=C(C(=O)Nc2ccccc2)SCCO1` the outcome was “inactive”. In the case of `CNC(=O)ON=CC(C)(C)SC`, the outcome is reported as “inactive”. For `C=CCC1=C(C)[C@@H](OC(=O)[C@@H]2[C@@H](C=C(C)C)C2(C)C)CC1=O`, the outcome was “inactive”. For `COC(=O)N(OC)c1ccccc1COc1ccn(-c2ccc(Cl)cc2)n1`, the outcome was “inactive”. In the case of `COC(=O)C=C(C)OP(=O)(OC)OC`, the outcome is reported as “inactive”. With `CCON=C(CC)C1=C(O)CC(c2c(C)cc(C)cc2C)CC1=O` (stereo not given) the outcome was “inactive”. In the case of `COc1nc(C)nc(NC(=O)NS(=O)(=O)c2ccccc2CCC(F)(F)F)n1`, the outcome is reported as “inactive”. For `Cc1cc(Cl)ccc1OCC(=O)O`, the outcome was “inactive”. With `CON(C)C(=O)Nc1ccc(Cl)c(Cl)c1` the outcome was “inactive”. For `O=C(Nc1ccccc1)Nc1ccnc(Cl)c1`, the outcome was “inactive”. For `CC(C)(C)c1ccc(CSc2cnn(C(C)(C)C)c(=O)c2Cl)cc1`, the outcome was “inactive”. For `CCCN(CCC)c1c([N+](=O)[O-])cc(S(N)(=O)=O)cc1[N+](=O)[O-]`, the outcome was “inactive”. In the case of `Oc1ccccc1-c1ccccc1`, the outcome is reported as “inactive”. With `CC1COC(Cn2cncn2)(c2ccc(Oc3ccc(Cl)cc3)cc2Cl)O1` (stereo not given) the outcome was “inactive”. In the case of `COc1ccc(C(c2ccc(OC)cc2)C(Cl)(Cl)Cl)cc1`, the outcome is reported as “inactive”. In the case of `CO/C=C(/C(=O)OC)c1ccccc1Oc1cc(Oc2ccccc2C#N)ncn1`, the outcome is reported as “inactive”. For `N#Cc1cc(Br)c(O)c(Br)c1`, the outcome was “inactive”. In the case of `N#CC(CCc1ccc(Cl)cc1)(Cn1cncn1)c1ccccc1` (stereo not given), the outcome is reported as “inactive”. For `CCOc1cc(Oc2ccc(C(F)(F)F)cc2Cl)ccc1[N+](=O)[O-]`, the outcome was “inactive”. For `CCCC1COC(Cn2cncn2)(c2ccc(Cl)cc2Cl)O1` (stereo not given), the outcome was “inactive”. With `Cc1ccc(-c2c(Cl)nc(C#N)n2S(=O)(=O)N(C)C)cc1` the outcome was “inactive”. For `C=CCC1=C(C)C(OC(=O)C2C(C=C(C)C)C2(C)C)CC1=O` (stereo not given), the outcome was “inactive”. In the case of `Fc1ccc(Oc2ccnc3cc(Cl)cc(Cl)c23)cc1`, the outcome is reported as “inactive”. For `CC(C)C1(C)N=C(c2nc3ccccc3cc2C(=O)O)NC1=O` (stereo not given), the outcome was “inactive”. In the case of `CCOP(=S)(OCC)SCn1c(=O)oc2cc(Cl)ccc21`, the outcome is reported as “inactive”. With `C=CC1(C)OC(=O)N(c2cc(Cl)cc(Cl)c2)C1=O` (stereo not given) the outcome was “inactive”. For `CNC(=S)S`, the outcome was “inactive”. In the case of `COP(N)(=O)SC` (stereo not given), the outcome is reported as “inactive”. With `COP(=S)(OC)Oc1nc(Cl)c(Cl)cc1Cl` the outcome was “inactive”. For `CCNc1nc(Cl)nc(NC(C)C)n1`, the outcome was “inactive”. With `CC(C)Oc1cc(-n2nc(C(C)(C)C)oc2=O)c(Cl)cc1Cl` the outcome was “inactive”. With `COC(=O)c1ccccc1C(=O)OC` the outcome was “inactive”. With `COc1nc(NC(C)C)nc(NC(C)C)n1` the outcome was “inactive”.
